From PubChem BioAssay (NCI) come the findings set out here.

This is part of a sample that, as a whole, favours compounds with a hit. Of some 83,000 tested, about 20% had one in any assay.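 In brief: 96-well plates, 48 h treatment, single concentration, percent growth endpoint.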 Unmarked numbers belong to inactive results. Active and inactive are the calls of the source. How the source made its calls: active means growth percent below 10; inactive means the rest.

In the assay the test system is MDA-MB-468 breast. Put plainly: NCI-60 one-dose screen, 48 h (100 = growth as untreated, 0 = no growth, -100 = all killed). The conditions noted are these: 10 µM unless noted.
With `O=C1NC(=O)C(=Cc2ccc(OCCCCC3CCCCC3)c(Cl)c2)C(=O)N1`, the growth was 101%. As for `O1[As]2O[As]3O[As]1O[As](O2)O3`, the figure is -63.2% (active); as for `CC(C)Nc1ccc(Nc2ccccc2)cc1`, 5.88% (active). Next, `O=C1C(=O)c2ccccc2-c2ccccc21`: -85.6% (active).

For the compound `O=C1C2CC=CCC2C(=O)N1SC(Cl)(Cl)Cl` (stereo unspecified), the growth was 103%.

`COS(=O)(=O)c1ccccc1`: the growth was 114%. In the case of `CC(=O)OC1CCC2(C)C(CCC3C2CC(=O)C2(C)C3CC(Sc3ccc(N(CCCl)CCCl)cc3)C2C(C)=O)C1` (stereo unspecified), the growth is 86.6%.

Consider `O=C1NC(=O)C(=Cc2cccn2CCCCCn2c3ccccc3c(=O)c3ccccc32)C(=O)N1`, for which the growth is 107%. Next, `COc1ccc(/C=C\c2cc(OC)c(OC)c(OC)c2)cc1OCC(=O)Nc1nc2ccc(C(F)(F)F)cc2s1`: 1.38% (active); `O=S(=O)(c1ccc(O)cc1)c1ccccc1O`: 108%; `CCOc1ccccc1C(=O)OCC(Cl)(Cl)Cl`: 110%.

With `Cc1c2ccncc2c(C)c2c1[nH]c1ccccc12`, the growth is -54.9% (active).

On to `Cc1cc([N+](=O)[O-])c(Cl)cc1NS(=O)(=O)c1ccccc1`, for which the growth was 59.4%.

Turning to `CNC(C)Cc1ccccc1` (stereo unspecified) (tested in a mixture with another compound), the growth is 91.3%.

For `Clc1ccc(COC(Cn2ccnc2)c2ccc(Cl)cc2Cl)c(Cl)c1` (stereo unspecified), the growth is 33.3%. As for `CC[C@H](C)[C@H](NC(=O)C12CC(NC)(C1)C2)C(=O)N(C)[C@H](C[C@@H](OC(C)=O)c1nc(C(=O)N[C@@H](Cc2ccccc2)C[C@H](C)C(=O)OC)cs1)C(C)C`, the figure is -8.32% (active); as for `O[C@H](CN1CC1)[C@@H](O)CN1CC1`, 9.35% (active). In the case of `O=C1CCC2(O)[C@@H]3Cc4ccc(O)c5c4[C@]2(CCN3Cc2ccoc2)C1O5` (stereo partly specified), the growth was 97.3%. As to `Cc1ccc(C(=O)NCCCOc2ccc(N3C(N)=NC(N)=NC3(C)C)cc2Cl)cc1S(=O)(=O)F`, the growth is 123%. Next, `Clc1cc(N2CC2)nc(N2CC2)n1`: 9.71% (active); `O=C(CC1(O)C(=O)Nc2ccc(Cl)cc21)c1ccc(C(=O)NCC2CCC3(CC2)OOC2(CCCCC2)OO3)cc1` (stereo unspecified): 18%.

Regarding `Cc1ccc(Nc2nc3c(s2)C2=CC[C@@H]4[C@H](CC[C@]5(C)C(=O)CC[C@@H]45)[C@@]2(C)CC3)cc1`, the growth is 32.3%. Next, `CC[C@]12C=CCN3CC[C@@]4(c5ccc(OC)cc5N(C)[C@H]4[C@@](O)(C(=O)OC)[C@@H]1OC(=O)CCCN1CCN(CCCC(=O)O[C@@H]4[C@]5(CC)C=CCN6CC[C@@]7(c8ccc(OC)cc8N(C)[C@H]7[C@@]4(O)C(=O)OC)[C@@H]65)CC1)[C@@H]32`: -88.4% (active). Next, `Cc1cc2c(cc1-c1ccnc(/C=C/C(=O)O)c1)C(C)(C)CCC2(C)C`: 97.1%; `CC1(C)C(C(=O)c2cn(CCCCF)c3ccccc23)C1(C)C`: 103%; `O=C(CCl)c1ccc([N+](=O)[O-])o1`: -49.5% (active). As for `CCOC(=O)CCN(C)C1=Nc2ccc(Cl)cc2C(c2ccccc2)=[N+]([O-])C1`, the figure is 93.7%; as for `CC(=O)O[C@@H]1CC[C@]2(C)[C@H]3CC[C@]4(C)C(=O)CC[C@H]4[C@@H]3C[C@@H]3SC(N)=N[C@@]32C1`, 29.6%. Regarding `O=C(O)CNCP(=O)(O)O`, the growth is 102%.

Consider `COC(=O)CCc1c[nH]c2ccc(N(CCCl)CCCl)cc12`, for which the growth was 8.73% (active).

Take `COc1cc(C=Nc2cccc(Br)c2)ccc1N(CCCl)CCCl`: the growth is -18.8% (active). For `CC1(C)[C@H](O)[C@H](F)C[C@@]2(C)Oc3ccc(C(=O)Nc4ccc5c(c4)NC(=O)C54CCN(CCCCC#N)CC4)cc3C[C@H]12`, the growth is 7.2% (active). `CCCCN1CCCC[C@@H]1C(=O)N[C@H](C(=O)N(C)[C@H](CCc1nc(C(=O)N[C@@H](Cc2ccccc2)C[C@H](C)C(=O)OC)cs1)C(C)C)[C@@H](C)CC`: the growth is -1.75% (active). Next, `COc1cc2c(O[C@@H]3OC[C@H](OC(C)=O)[C@H](OC(C)=O)[C@H]3O)c3c(c(-c4ccc5c(c4)OCO5)c2cc1OC)C(=O)OC3`: 55.4%; `C[C@]12CC[C@H](O)C[C@@H]1CC[C@@H]1[C@@H]2CC[C@]2(C)OC(=O)CC[C@@H]12`: 106%; `COc1cc(N(CCCl)CCCl)ccc1C=Nc1ccccc1C(=O)O`: 63.3%.
